Inconclusive results are not listed. A call without a number means that no potency is given here. Activity calls are given as the source filed them. The call rests on the fitted dose curve; in most records, active means well fitted cell-killing curve with a large enough effect; inconclusive means small, poorly fitted or top-dose-only effect, or effect the other way; inactive means no such curve, though single readings can be large or run the other way.
Potency means the concentration at half of the fitted maximal effect.

The nature of this test: Quantitative High-Throughput drug screen in 47 multiple myeloma cell lines against the NCATS MIPE library collection: LP1_DSMZ cell viability assay (AID 1918982). Further: nearly all actives have a fitted effect of over 35% in size. Conditions: LP1 myeloma viability, CellTiter-Glo ATP luminescence, 48 h; series mostly up to 45.8 µM. The gist of the method: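 qHTS format: cells plated (500/well), pin-dosed with MIPE 4.0 compounds, kept 48 h at 37 °C. Readout was CellTiter-Glo luminescence, median RLU.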
A general note: Cellular ATP, detected with luciferase, serves as a proxy for viable cell number.
For the molecule `CN1CCN(c2c(F)cc3c(=O)c(C(=O)O)cn(CCF)c3c2F)CC1`, the Potency result is “inactive”.

Regarding `Cc1nnc(C(=O)NC(C)(C)c2nc(C(=O)NCc3ccc(F)cc3)c(O)c(=O)n2C)o1`, the Potency entry was “inactive”.

For the molecule `CC[C@H](C)C(=O)O[C@H]1C[C@@H](C)C=C2C=C[C@H](C)[C@H](CC[C@@H]3C[C@@H](O)CC(=O)O3)[C@H]21`, the Potency is 20.9 µM (active).

For `CC(C)(Sc1cc(C(C)(C)C)c(O)c(C(C)(C)C)c1)Sc1cc(C(C)(C)C)c(O)c(C(C)(C)C)c1`, the Potency entry is “inactive”.

Regarding `COc1cc2ncnc(Nc3cccc(Cl)c3)c2cc1OC`, the Potency result was “inactive”.

With `Cc1ccnc2c1NC(=O)c1cccnc1N2C1CC1`, the Potency result was “inactive”.

For the molecule `CCOC(=O)c1ccc(OC(=O)CCCCCN=C(N)N)cc1`, the Potency result was “inactive”.

`NC(=O)c1cccc(N)c1`: the Potency result was “inactive”.

For `CCn1cc(C(=O)O)c(=O)c2cc(F)c(N3CCN(C)CC3)cc21`, the Potency entry was “inactive”.

Turning to `CCOc1cc(N)c(Cl)cc1C(=O)NCC1CN(Cc2ccc(F)cc2)CCO1` (stereo not drawn), the Potency result is “inactive”.

As for `O=S(=O)(c1cccc2cnccc12)N1CCCNCC1`, the Potency entry is “inactive”.

Take `C[C@@H](CN1CC(=O)NC(=O)C1)N1CC(=O)NC(=O)C1`: the Potency entry is “inactive”.

With `Nc1nc(N)c2nc(CNc3ccc(C(=O)NC(CCC(=O)O)C(=O)O)cc3)cnc2n1` (stereo not drawn), the Potency is 0.0296 µM (active).

For the molecule `CCCCc1oc2ccc(NS(C)(=O)=O)cc2c1C(=O)c1ccc(OCCCN(CCCC)CCCC)cc1`, the Potency is 16.6 µM (active).

`N[C@@H](Cc1ccc(O)c(O)c1)C(=O)O`: the Potency entry is “inactive”.

Take `Nc1ccc(S(=O)(=O)Nc2ccccn2)cc1`: the Potency result is “inactive”.

As for `C[C@@H]1CN(c2c(F)c(N)c3c(=O)c(C(=O)O)cn(C4CC4)c3c2F)C[C@H](C)N1`, the Potency entry is “inactive”.

With `S=P(N1CC1)(N1CC1)N1CC1`, the Potency result is “inactive”.

For the molecule `CC(C)OC(=O)OCOP(=O)(CO[C@H](C)Cn1cnc2c(N)ncnc21)OCOC(=O)OC(C)C`, the Potency entry is “inactive”.

Regarding `NC(=O)c1cccnc1`, the Potency result is “inactive”.

As to `CC1(C)[C@H](C(=O)O)N2C(=O)C[C@H]2S1(=O)=O`, the Potency is 0.0012 µM (active).

As for `CCCN[C@H]1CCc2nc(N)sc2C1`, the Potency entry was “inactive”.

Take `O=S(=O)(O)CCS`: the Potency result was “inactive”.

For the molecule `CCCOc1ccc(C(=O)OCCN(CC)CC)cc1N`, the Potency entry is “inactive”.

On to `CN1CCN(c2c(F)cc3c(=O)c(C(=O)O)cn4c3c2OCN4C)CC1`, for which the Potency result was “inactive”.

Take `Cc1nnc(NS(=O)(=O)c2ccc(N)cc2)s1`: the Potency entry was “inactive”.

On to `NS(=O)(=O)c1cc2c(cc1Cl)NC(C(Cl)Cl)NS2(=O)=O` (stereo not drawn), for which the Potency result was “inactive”.

On to `OC(Cn1cncn1)(Cn1cncn1)c1ccc(F)cc1F`, for which the Potency entry was “inactive”.

The values above are taken from PubChem BioAssay (NCATS).
